# Data from PubChem BioAssay (Tox21).
# Results filed as inconclusive are left out. Unmarked numbers belong to inactive results. Calls of active or inactive are those of the source. Calls follow the shape of the dose curve; as a rule, active = well fitted inhibition curve with a large enough effect in the repeat runs; inconclusive = weak or mixed curves; inactive = no such curve, though single readings can be large or run the other way.
# Biological target: Cytochrome P450 2D6 (Homo sapiens) (UniProt P10635)
# Sequence (P10635 whole entry, looked up): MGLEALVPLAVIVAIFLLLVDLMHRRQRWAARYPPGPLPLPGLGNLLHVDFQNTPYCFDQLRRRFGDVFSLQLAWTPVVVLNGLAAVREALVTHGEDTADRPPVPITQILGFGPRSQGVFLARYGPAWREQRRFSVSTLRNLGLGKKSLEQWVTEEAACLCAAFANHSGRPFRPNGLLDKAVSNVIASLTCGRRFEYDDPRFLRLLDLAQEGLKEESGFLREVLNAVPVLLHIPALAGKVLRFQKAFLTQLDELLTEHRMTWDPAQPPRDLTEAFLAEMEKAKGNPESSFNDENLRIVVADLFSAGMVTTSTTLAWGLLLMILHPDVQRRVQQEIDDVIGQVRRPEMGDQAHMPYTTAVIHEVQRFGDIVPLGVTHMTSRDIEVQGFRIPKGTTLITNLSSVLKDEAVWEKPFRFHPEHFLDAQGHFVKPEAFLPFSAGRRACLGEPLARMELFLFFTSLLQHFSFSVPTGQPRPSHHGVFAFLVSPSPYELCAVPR
# Experiment: Cytochrome P450 Family 2 Subfamily D Member 6 (CYP2D6) small molecule antagonists: luciferase reporter qHTS assay (AID 1671196); also: nearly all actives have a fitted effect of over 50% in size
# Conditions: P450-Glo CYP2D6 enzyme assay, luciferin luminescence, 1 h; series mostly up to 115 µM; activity change, negative = inhibition: at the top concentration
# Source text: U.S. Tox21 Program National Center for Advancing Translational Sciences [NCATS] U.S. Environmental Protection Agency [EPA] National Institutes of Environmental Health Sciences [NIEHS] National Toxicology Program [NTP] U.S. Food and Drug Administration [FDA] Tox21 Assay Overview: Cytochrome P450 (CYP) enzymes are membrane-bound hemeproteins that play a key role in metabolism of drugs and xenobiotics. Evaluation of the effect of chemicals on CYP isozymes is useful to minimize the adverse drug reactions and toxicities in drug development process. Tox21 chemicals were tested for their effect on CYP enzyme activities by using P450-Glo (TM) screening systems (Promega Corporation, Madison, WI). These systems provide a luminescent method containing proluciferin substrates and are converted to luciferin products by CYP isozymes. The luciferin products formed are detected with a luciferin detection reagent, and the amount of light produced is proportional to CYP activity. P450-Glo (TM) CYP2D6 screening system (Catalog. No. V9890) was used to detect the compounds that interfere in CYP2D6 activity.
# Tox21 Assay Protocol Summary: Two ul of enzyme-substrate mix was dispensed into medium binding white/solid 1536-well plates (Greiner Bio-One North America Inc., Monroe, NC) using a BioRaptr Flying Reagent Dispenser (FRD, Beckman Coulter, Brea, CA). […] The assay plates were incubated at room temperature for 10 min. Then 2 ul of NADPH regeneration solution was added to each well of the assay plates using an FRD and incubated at room temperature for 1 h. The reaction was stopped by adding 4 ul of detection reagent using an FRD and after 20 min incubation at room temperature the luminescence signal was measured using a ViewLux plate reader (Perkin Elmer, Shelton, CT). Data were expressed as relative luminescence units.
# % is scaled to controls: 0 for no effect and ±100 for the full control effect; potency is read from the fitted curve at half-maximal effect.
Compound,"activity change, negative = inhibition",Potency
CCOC(=O)CC(=O)C(=O)OCC,-99.1%,
CC1(C)C2=CCCC(C)(C)[C@]23CC[C@H]1C3,-14%,
O=C(CCCN1CCN(c2ccc(F)cc2)CC1)NC1c2ccccc2CSc2ccccc21 (stereo not given),,9.77 µM (active)
CNC(=O)N(c1ccccc1)c1ccccc1,,35.7 µM (active)
N#C[C@@H]1C[C@@H]2C[C@@H]2N1C(=O)[C@@H](N)C12CC3CC(CC(O)(C3)C1)C2,,38.9 µM (active)
CCCC(=O)O[C@]1(C(=O)COC(=O)CC)CC[C@H]2[C@@H]3CCC4=CC(=O)CC[C@]4(C)[C@H]3[C@@H](O)C[C@@]21C,-0.0142% [at 23.6 µM],
CC(C)(C)C(=O)O,-15.8%,
CN(C)CCOC1=Cc2ccccc2Sc2ccc(Cl)cc21,,4.36 µM (active)
CCCCCCCC/C=C\CCCCCCCC(=O)OC,-6.96%,
CN1Cc2cc(C(=O)N3CCC(C4CCNCC4)CC3)ccc2N[C@@H](CC(=O)O)C1=O,-11.1% [at 53 µM],
CCCCCCCCCCCC[N+](C)(C)CCCS(=O)(=O)[O-],-21.4%,
CCC(C(=O)OCCOCCN(CC)CC)c1ccccc1 (stereo not given),,13.8 µM (active)
O=S1OCCO1,-19.2%,
CO[C@H]1O[C@H](CO)[C@@H](O)[C@H](O)[C@H]1O,2.54%,
COC(=O)c1cc(Cl)ccc1NS(=O)(=O)C(F)(F)F,-11% [at 53 µM],
CCCCCCCCCCCC(=O)[O][Sn]([CH2]CCC)([CH2]CCC)[O]C(=O)CCCCCCCCCCC,-14.2% [at 53 µM],
COc1ccc(C(=O)c2cccc(O)c2)c(OC)c1,-27.8%,
Cc1ccccc1N1C(=O)c2cc(S(N)(=O)=O)c(Cl)cc2NC1C (stereo not given),-6.65% [at 53 µM],
Cc1cc(O)c2c(O)c3c(O)cccc3cc2c1,-5.95% [at 53 µM],
NC(=O)Nc1ccc(Cl)cc1,-2.44%,

Compound,"activity change, negative = inhibition",Potency
Cc1nccn1-c1ccc(Sc2cccc(C3(C(N)=O)CCOCC3)c2)cc1,,35.6 µM (active)
CN1CCN(c2c(F)cc3c(=O)c(C(=O)O)cn4c3c2OCN4C)CC1,-1.32% [at 23.6 µM],
CC(C)(CCl)c1ccccc1,-6.01%,
O=C(C(=O)c1ccccc1)c1ccccc1,,31.6 µM (active)
O=C(O)Cc1ccc(-c2ccccc2)cc1,-9.03% [at 53 µM],
Cc1cc(OI)c(C(C)C)cc1-c1cc(C(C)C)c(OI)cc1C,-3.29% [at 53 µM],
NC(=O)N(O)[C@@H]1C=C[C@H](Oc2cccc(Oc3ccc(F)cc3)c2)C1,,5.03 µM (active)
Cc1oc(C)c(C(=O)Nc2ccccc2)c1C,,56.4 µM (active)
OCC1CC=CCC1 (stereo not given),0.272%,
CC1C2CC(CC2C2CCCC(O)C2)C1(C)C (stereo not given),-19%,
CCCCC(CC)COC(=O)COc1ccc(Cl)cc1C (stereo not given),-23.4%,
Cc1cc(S(=O)(=O)O)ccc1N=Nc1c(O)ccc2ccccc12,,39.9 µM (active)
COc1ccccc1N=Nc1c(S(=O)(=O)O)cc2cc(S(=O)(=O)O)cc(NC(C)=O)c2c1O,,33.5 µM (active)
CCC(C(=O)OCCN(CC)CC)c1ccccc1 (stereo not given),,3.09 µM (active)
O=C(O)c1cccnc1C(=O)O,-23.2%,
CCCOCCOCCO,-7.07%,
Cc1c(C(=O)NN2CCCCC2)nn(-c2ccc(Cl)cc2Cl)c1-c1ccc(Cl)cc1,-5.15% [at 53 µM],
CCCCC(CC)C(=O)OCCOCCOCCOCCOC(=O)C(CC)CCCC (stereo not given),-19.1%,
O=Cc1c(Cl)cccc1Cl,-1.98%,
CC(C)CCCCCCOC(=O)CCCCC(=O)OCCCCCCC(C)C,-9.2%,
